# Measured values: PubChem BioAssay (Tox21)
# Unmarked numbers belong to inactive results. Records with an inconclusive call do not appear. A call without a number means that no potency is given here. The source made the active and inactive calls. Calls come from the whole dose curve; as a rule, active = well fitted curve in the direction sought with a large enough effect in the repeat runs; inconclusive = weak or mixed curves; inactive = no such curve, though single readings can be large; an effect the other way counts as inactive or inconclusive.
# Columns and labels:
# [1] = Human pregnane X receptor (PXR) small molecule agonists, qHTS cell viability counter screen (AID 1346977); note: nearly all actives have a fitted effect of over 50% in size; note: potency is the fitted concentration of half-maximal effect
# Method in brief: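 PXR-Luc HepG2 cells (2,000/well, 5% charcoal-stripped FBS) preincubated 5 hr, then exposed to compounds 24 hr at 37 C. Viability read in the same wells by CellTiter-Fluor fluorescence, reagent added at 23 hr, 1 hr incubation.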
# [2] = Caspase-3/7 induction in HepG2 cells by small molecules, qHTS assay (AID 1346978); note: nearly all actives have a fitted effect of over 15% in size
# Method in brief: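 Wild-type HepG2 cells (2,000/well) were settled 5 h at 37 C, 5% CO2, then exposed to compounds in DMSO for 17 h. Caspase-3/7 activity was read by luminescence 30 min after adding Caspase-Glo 3/7 reagent at room temperature.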
# [3] = Caspase-3/7 induction in CHO-K1 cells by small molecules, qHTS cell viability counter screen (AID 1346979); note: nearly all actives have a fitted effect of over 35% in size; note: potency is the fitted concentration of half-maximal effect
# Method in brief: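 Wild-type CHO-K1 cells (1,500/well) treated with compound after 5 h plating; after 16 h at 37C, viability read as CellTiter-Fluor fluorescence following 1 h reagent incubation, in the same wells as the caspase read.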
# [4] = Caspase-3/7 induction in CHO-K1 cells by small molecules, qHTS assay (AID 1346980); note: nearly all actives have a fitted effect of over 15% in size
# Method in brief: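 Wild-type cells were seeded at 1,500 per well and settled 5 hr at 37 C, 5% CO2, then exposed to DMSO-dissolved compounds for 17 hr. Caspase-Glo 3/7 reagent was added, and luminescence was read after 30min at room temperature.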
# [5] = Caspase-3/7 induction in HepG2 cells by small molecules, qHTS cell viability counter screen (AID 1346981); note: nearly all actives have a fitted effect of over 30% in size; note: potency is the fitted concentration of half-maximal effect
# Method in brief: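 Fluorescence read-out of live-cell protease activity (CellTiter-Fluor) after 1 hr with reagent. This was measured in the same wells as the caspase-3/7 luminescence, on HepG2 cells exposed to DMSO-dissolved compounds for 16 hr at 37 C.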
# [6] = target: Nuclear receptor subfamily 1 group I member 2 (Homo sapiens) (UniProt O75469); assay: Human pregnane X receptor (PXR) small molecule agonists, qHTS assay (AID 1346982); note: nearly all actives have a fitted effect of over 35% in size; note: potency is the fitted concentration of half-maximal effect
# Method in brief: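 HepG2 PXR-Luc reporter line, 5% charcoal-stripped FBS; 5 hr pre-incubation, compound (DMSO) 24 hr at 37 C/5% CO2; ONE-Glo 30 min RT; luminescence read-out.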
# [7] = target: Nuclear receptor subfamily 1 group I member 2 (Rattus norvegicus) (UniProt Q9R1A7); assay: Rat pregnane X receptor (rPXR) activation by small molecules, qHTS assay (AID 1346983); conditions: rPXR luciferase reporter cells, One-Glo luminescence, 24 h; active compounds read high; note: nearly all actives have a fitted effect of over 20% in size
# Method in brief: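 Cell-based rPXR luciferase reporter assay, 2,000 cells per well, rested 5hr at 37 C before compound addition in DMSO, then 24 hr at 37 C. One-Glo reagent was added and luminescence read after 30 min at room temperature.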
# [8] = target: Nuclear receptor subfamily 1 group I member 2 (Homo sapiens) (UniProt O75469); assay: CYP3A4 induction through human pregnane X receptor (PXR) by small molecules, qHTS assay (AID 1346984); note: nearly all actives have a fitted effect of over 40% in size
# Method in brief: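 HepG2-derived DPX-2 line carrying PXR plus a CYP3A4-promoter luciferase reporter; cells plated 5 hr, compound-exposed 24 hr at 37C. CYP3A4 activity probed with 3uM (final) Luciferin-IPA for 3hr, then luciferase read after One-Glo.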
# [9] = target: Nuclear receptor subfamily 1 group I member 2 (Homo sapiens) (UniProt O75469); assay: Human pregnane X receptor (PXR) activation by small molecules, qHTS assay (AID 1346985); note: nearly all actives have a fitted effect of over 40% in size
# Method in brief: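 DPX-2 cells (HepG2 co-transfected with a PXR response element and a CYP3A4-promoter luciferase construct) were seeded at 2,000 per well, rested 5 hr at 37C, then exposed to DMSO-dissolved compounds for 24 hr. Activation was read as luciferase luminescence.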
# [10] = target: Cytochrome P450 2D6 (Homo sapiens) (UniProt P10635); assay: Cytochrome P450 Family 2 Subfamily D Member 6 (CYP2D6) small molecule antagonists: luciferase reporter qHTS assay (AID 1671196); note: nearly all actives have a fitted effect of over 50% in size; note: potency is the fitted concentration of half-maximal effect
# Method in brief: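 Luminogenic proluciferin substrate, CYP2D6 enzyme; 10 min RT preincubation with compound, NADPH regeneration system added, 1 h RT. Stop/detection reagent, 20 min RT, luminescence read (RLU). Signal proportional to CYP activity.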
# [11] = target: Cytochrome P450 2C9 (Homo sapiens) (UniProt P11712); assay: Cytochrome P450 Family 2 Subfamily C Member 9 (CYP2C9) small molecule antagonists: luciferase reporter qHTS assay (AID 1671198); note: nearly all actives have a fitted effect of over 50% in size; note: potency is the fitted concentration of half-maximal effect
# Method in brief: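 CYP2C9 activity was measured with a P450-Glo proluciferin substrate. Enzyme–substrate mix was held with compound for 10 min at room temperature, then NADPH regeneration solution was added for 1 h at 37C. Luciferin product was read as luminescence.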
# [12] = target: Cytochrome P450 1A2 (Homo sapiens) (UniProt P05177); assay: Cytochrome P450 Family 1 Subfamily A Member 2 (CYP1A2) small molecule antagonists: luciferase reporter qHTS assay (AID 1671199); note: nearly all actives have a fitted effect of over 50% in size; note: potency is the fitted concentration of half-maximal effect
# Method in brief: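 Luminescence readout (relative luminescence units) after luciferin detection reagent, 20 min RT. Preceded by 1 h room-temperature CYP1A2 reaction with NADPH regeneration solution following 10 min compound preincubation with enzyme and proluciferin substrate. Furafylline positive control.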
# [13] = target: Voltage-gated inwardly rectifying potassium channel KCNH2 (Homo sapiens) (UniProt Q12809); assay: Human Ether-a-go-go-Related Gene (hERG) channel small molecule antagonists: fluorescence cell-based qHTS assay (AID 1671200)
# Method in brief: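 hERG-U2OS cells plated overnight at 37 C, loaded with FluxOR II dye 1 h at RT in dark; after 10 min, thallium stimulus added. Fluorescence (480/540 nm) read kinetically for 2 min at 1 s intervals.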
# [14] = target: Cytochrome P450 3A4 (Homo sapiens) (UniProt P08684); assay: Cytochrome P450 Family 3 Subfamily A Member 4 (CYP3A4) small molecule antagonists: luciferase reporter qHTS assay (AID 1671201); note: nearly all actives have a fitted effect of over 50% in size; note: potency is the fitted concentration of half-maximal effect
# Method in brief: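 P450-Glo CYP3A4 luminescent assay: compounds preincubated 10 min at room temperature with enzyme and proluciferin substrate, NADPH regeneration added, 1 h room-temperature reaction, stopped with luciferin detection reagent; luminescence read after 20 min. Ketoconazole positive control.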
# [15] = target: Cytochrome P450 2C19 (Homo sapiens) (UniProt P33261); assay: Cytochrome P450 Family 2 Subfamily C Member 19 (CYP2C19) small molecule antagonists: luciferase reporter qHTS assay (AID 1671197); note: nearly all actives have a fitted effect of over 65% in size; note: potency is the fitted concentration of half-maximal effect
# Method in brief: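 First, compounds are pinned into enzyme-substrate mix and held 10 min at room temperature. Second, NADPH regeneration solution is added and plates incubate 1 h at 37C. Third, detection reagent is added and luminescence read after 20 min.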
# Cytochrome P450 1A2 (Homo sapiens), sequence (P05177 whole entry, looked up): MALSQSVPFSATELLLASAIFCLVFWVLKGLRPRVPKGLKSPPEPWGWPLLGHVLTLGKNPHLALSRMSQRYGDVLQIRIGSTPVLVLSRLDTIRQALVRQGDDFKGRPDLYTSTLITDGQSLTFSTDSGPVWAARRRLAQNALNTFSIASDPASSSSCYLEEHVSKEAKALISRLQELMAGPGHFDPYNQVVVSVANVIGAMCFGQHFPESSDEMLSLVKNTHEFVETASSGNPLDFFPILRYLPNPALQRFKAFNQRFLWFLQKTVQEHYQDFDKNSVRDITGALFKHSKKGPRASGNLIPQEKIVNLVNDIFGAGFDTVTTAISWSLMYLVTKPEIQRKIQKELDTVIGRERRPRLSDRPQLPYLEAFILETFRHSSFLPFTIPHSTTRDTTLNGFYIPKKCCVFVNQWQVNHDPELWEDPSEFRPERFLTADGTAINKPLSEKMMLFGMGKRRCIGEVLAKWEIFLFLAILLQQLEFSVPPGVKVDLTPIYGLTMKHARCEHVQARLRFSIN
# Cytochrome P450 3A4 (Homo sapiens), sequence (P08684 whole entry, looked up): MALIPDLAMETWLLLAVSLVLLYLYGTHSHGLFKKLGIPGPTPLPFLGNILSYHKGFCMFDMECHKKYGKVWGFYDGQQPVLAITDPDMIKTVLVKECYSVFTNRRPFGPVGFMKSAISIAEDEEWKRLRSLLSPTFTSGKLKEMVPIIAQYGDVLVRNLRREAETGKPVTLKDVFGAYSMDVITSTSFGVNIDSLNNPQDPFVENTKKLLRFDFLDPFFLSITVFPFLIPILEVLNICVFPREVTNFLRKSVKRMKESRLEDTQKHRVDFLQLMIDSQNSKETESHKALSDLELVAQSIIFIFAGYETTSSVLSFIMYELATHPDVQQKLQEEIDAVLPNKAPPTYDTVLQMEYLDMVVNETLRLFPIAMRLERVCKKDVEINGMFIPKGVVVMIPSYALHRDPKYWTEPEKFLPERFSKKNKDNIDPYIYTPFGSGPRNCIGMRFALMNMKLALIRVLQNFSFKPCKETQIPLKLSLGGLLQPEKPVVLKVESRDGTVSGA
# Nuclear receptor subfamily 1 group I member 2 (Rattus norvegicus), sequence (Q9R1A7 whole entry, looked up): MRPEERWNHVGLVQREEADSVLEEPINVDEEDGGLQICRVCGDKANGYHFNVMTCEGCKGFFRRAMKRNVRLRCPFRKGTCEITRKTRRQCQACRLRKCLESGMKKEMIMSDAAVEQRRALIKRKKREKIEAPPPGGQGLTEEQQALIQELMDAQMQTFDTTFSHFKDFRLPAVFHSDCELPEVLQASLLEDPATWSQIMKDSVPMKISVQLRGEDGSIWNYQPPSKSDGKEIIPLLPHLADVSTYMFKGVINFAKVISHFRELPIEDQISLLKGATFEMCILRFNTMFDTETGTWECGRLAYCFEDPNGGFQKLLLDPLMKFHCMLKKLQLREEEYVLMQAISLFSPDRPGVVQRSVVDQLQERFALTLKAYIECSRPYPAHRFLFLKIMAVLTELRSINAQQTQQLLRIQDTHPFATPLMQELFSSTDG
# Cytochrome P450 2C9 (Homo sapiens), sequence (P11712 whole entry, looked up): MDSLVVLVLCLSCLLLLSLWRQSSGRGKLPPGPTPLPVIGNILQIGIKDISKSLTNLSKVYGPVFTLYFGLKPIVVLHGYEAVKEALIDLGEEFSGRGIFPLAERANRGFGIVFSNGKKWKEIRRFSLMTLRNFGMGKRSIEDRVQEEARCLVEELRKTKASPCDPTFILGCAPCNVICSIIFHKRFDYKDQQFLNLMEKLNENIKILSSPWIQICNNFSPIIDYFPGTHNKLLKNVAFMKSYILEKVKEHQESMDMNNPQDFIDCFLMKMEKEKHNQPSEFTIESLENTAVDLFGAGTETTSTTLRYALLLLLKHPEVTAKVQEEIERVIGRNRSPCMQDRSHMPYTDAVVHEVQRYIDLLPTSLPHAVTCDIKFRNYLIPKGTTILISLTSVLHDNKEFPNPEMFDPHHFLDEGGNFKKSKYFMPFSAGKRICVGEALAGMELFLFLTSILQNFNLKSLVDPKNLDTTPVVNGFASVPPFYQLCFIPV
# Voltage-gated inwardly rectifying potassium channel KCNH2 (Homo sapiens), sequence (Q12809 whole entry, looked up): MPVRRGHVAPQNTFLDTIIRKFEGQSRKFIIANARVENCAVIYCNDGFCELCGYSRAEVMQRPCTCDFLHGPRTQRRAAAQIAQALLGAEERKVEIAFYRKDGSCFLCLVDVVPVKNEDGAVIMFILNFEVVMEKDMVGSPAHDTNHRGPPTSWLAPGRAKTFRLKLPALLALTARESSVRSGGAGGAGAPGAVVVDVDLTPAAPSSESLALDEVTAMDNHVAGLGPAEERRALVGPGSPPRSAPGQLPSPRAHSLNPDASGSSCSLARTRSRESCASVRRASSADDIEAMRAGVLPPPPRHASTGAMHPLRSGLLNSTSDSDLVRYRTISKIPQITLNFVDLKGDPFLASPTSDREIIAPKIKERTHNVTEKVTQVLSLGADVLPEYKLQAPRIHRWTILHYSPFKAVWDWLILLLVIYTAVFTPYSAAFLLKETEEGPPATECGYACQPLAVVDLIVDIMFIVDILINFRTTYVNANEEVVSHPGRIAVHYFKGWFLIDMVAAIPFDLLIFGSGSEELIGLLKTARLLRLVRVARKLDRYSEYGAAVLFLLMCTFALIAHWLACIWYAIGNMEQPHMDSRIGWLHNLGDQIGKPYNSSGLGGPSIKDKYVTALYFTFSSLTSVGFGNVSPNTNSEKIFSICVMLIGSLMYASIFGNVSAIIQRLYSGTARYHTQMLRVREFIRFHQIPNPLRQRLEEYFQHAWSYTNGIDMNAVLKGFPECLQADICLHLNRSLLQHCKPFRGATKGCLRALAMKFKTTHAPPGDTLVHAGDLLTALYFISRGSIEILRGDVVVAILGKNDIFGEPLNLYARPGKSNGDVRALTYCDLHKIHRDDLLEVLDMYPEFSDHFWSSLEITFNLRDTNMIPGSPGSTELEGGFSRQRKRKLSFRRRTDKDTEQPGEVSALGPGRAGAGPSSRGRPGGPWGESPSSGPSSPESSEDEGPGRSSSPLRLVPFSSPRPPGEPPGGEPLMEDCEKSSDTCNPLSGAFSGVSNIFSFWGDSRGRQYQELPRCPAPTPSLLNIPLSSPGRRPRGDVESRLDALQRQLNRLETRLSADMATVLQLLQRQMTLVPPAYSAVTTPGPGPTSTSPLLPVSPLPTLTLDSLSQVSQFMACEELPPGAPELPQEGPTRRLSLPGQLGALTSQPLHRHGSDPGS
# Cytochrome P450 2D6 (Homo sapiens), sequence (P10635 whole entry, looked up): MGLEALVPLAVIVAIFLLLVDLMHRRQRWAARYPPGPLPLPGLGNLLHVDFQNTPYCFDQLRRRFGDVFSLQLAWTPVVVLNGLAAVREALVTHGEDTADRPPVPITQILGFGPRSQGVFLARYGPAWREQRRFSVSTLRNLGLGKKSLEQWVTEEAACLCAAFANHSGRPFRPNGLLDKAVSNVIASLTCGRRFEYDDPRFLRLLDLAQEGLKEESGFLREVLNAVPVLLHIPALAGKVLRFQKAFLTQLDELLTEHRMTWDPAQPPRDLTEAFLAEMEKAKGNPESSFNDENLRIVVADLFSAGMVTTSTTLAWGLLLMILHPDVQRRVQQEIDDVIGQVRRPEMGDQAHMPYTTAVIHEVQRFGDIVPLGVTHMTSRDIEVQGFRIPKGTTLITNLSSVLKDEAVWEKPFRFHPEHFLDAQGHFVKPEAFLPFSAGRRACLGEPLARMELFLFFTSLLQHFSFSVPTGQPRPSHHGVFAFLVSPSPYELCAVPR
# Cytochrome P450 2C19 (Homo sapiens), sequence (P33261 whole entry, looked up): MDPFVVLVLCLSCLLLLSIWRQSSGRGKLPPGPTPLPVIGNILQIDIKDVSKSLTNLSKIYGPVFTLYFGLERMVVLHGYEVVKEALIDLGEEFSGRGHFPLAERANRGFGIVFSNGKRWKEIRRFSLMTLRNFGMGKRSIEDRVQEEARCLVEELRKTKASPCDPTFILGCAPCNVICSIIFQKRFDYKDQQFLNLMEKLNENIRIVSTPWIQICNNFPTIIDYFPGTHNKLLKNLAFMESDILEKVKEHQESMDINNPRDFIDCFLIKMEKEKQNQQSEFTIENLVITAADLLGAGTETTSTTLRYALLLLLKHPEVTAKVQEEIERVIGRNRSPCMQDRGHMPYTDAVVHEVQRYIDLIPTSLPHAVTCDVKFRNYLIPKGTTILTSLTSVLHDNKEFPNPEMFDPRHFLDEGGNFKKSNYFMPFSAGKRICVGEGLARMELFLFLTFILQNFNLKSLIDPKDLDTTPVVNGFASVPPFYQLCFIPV
# Nuclear receptor subfamily 1 group I member 2 (Homo sapiens), sequence (O75469 whole entry, looked up): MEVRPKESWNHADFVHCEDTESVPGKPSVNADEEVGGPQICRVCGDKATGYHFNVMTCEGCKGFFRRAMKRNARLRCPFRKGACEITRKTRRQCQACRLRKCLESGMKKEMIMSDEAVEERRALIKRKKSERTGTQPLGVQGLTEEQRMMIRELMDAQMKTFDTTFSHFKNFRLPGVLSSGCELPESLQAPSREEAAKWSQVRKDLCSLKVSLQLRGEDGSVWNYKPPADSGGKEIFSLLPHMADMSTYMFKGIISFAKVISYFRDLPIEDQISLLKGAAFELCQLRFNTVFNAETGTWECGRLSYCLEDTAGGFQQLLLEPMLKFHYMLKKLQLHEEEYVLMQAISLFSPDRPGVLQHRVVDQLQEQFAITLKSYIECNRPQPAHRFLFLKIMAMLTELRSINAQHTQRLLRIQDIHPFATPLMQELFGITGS
Structure (SMILES),Potency [1],Potency [2],Potency [3],Potency [4],Potency [5],Potency [6],max activation [7] [%],Potency [8],Potency [9],Potency [10],Potency [11],Potency [12],Potency [13],Potency [14],Potency [15]
O[C@@H]([C@H](O)[C@H](O)CBr)[C@H](O)CBr,inactive,inactive,inactive,inactive,inactive,inactive,-0.988,inactive,inactive,inactive,inactive,70.9 µM (active),inactive,inactive,–
CCCCCCOC(=O)C(C)CC (stereo not drawn),inactive,inactive,inactive,inactive,inactive,inactive,–,–,–,inactive,inactive,inactive,inactive,inactive,inactive
O=C(O)c1ccc2cc(C(=O)O)ccc2c1,inactive,inactive,inactive,inactive,inactive,inactive,–,–,–,inactive,inactive,inactive,inactive,inactive,32 µM (active)
Nc1ccc(NCCO)c([N+](=O)[O-])c1,48.6 µM (active),inactive,43.3 µM (active),inactive,48.6 µM (active),inactive,–,–,–,35.6 µM (active),35.6 µM (active),31.7 µM (active),inactive,25.2 µM (active),79.6 µM (active)
Nc1nc(N)nc(-c2cc(Cl)ccc2Cl)n1,inactive,inactive,inactive,inactive,inactive,inactive,-2.66,inactive,inactive,inactive,inactive,–,inactive,inactive,inactive
CC(C)NC[C@@H](O)COc1ccc(CC(N)=O)cc1,inactive,inactive,inactive,inactive,inactive,inactive,-0.64,–,inactive,–,–,–,–,–,–
CN(C)C(=O)COC(=O)Cc1ccc(OC(=O)c2ccc(N=C(N)N)cc2)cc1,inactive,inactive,inactive,inactive,inactive,inactive,-2.55,inactive,inactive,inactive,inactive,inactive,inactive,inactive,inactive
CC(C)=CCC1=C(O)c2ccccc2C(=O)C1=O,60.8 µM (active),inactive,30.5 µM (active),inactive,60.8 µM (active),19.2 µM (active),–,–,–,44.6 µM (active),31.6 µM (active),11.2 µM (active),inactive,inactive,28.1 µM (active)
Nc1nc(-c2ccccc2)cs1,inactive,inactive,inactive,inactive,inactive,27.2 µM (active),–,–,–,12.6 µM (active),11.2 µM (active),8.91 µM (active),inactive,5.62 µM (active),5.01 µM (active)
O=C(O)c1cc(-c2ccc(F)cc2F)ccc1O,inactive,inactive,inactive,inactive,inactive,inactive,-2,inactive,inactive,inactive,24.5 µM (active),inactive,inactive,inactive,inactive
CCCCC(CC)COC(=O)CCCCC(=O)OCc1ccccc1 (stereo not drawn),inactive,inactive,inactive,inactive,inactive,inactive,–,–,–,inactive,15.9 µM (active),56.4 µM (active),inactive,–,35.6 µM (active)
Nc1nc2c(ncn2COCCO)c(=O)[nH]1,inactive,inactive,inactive,inactive,inactive,inactive,-0.779,inactive,inactive,–,inactive,inactive,–,inactive,inactive
Cc1nc2n(c(=O)c1CCN1CCC(c3noc4cc(F)ccc34)CC1)CCCC2,inactive,inactive,inactive,inactive,inactive,inactive,–,–,–,2.19 µM (active),–,–,–,–,inactive
O=S(=O)(O)c1ccc(Nc2nc(Nc3ccc(/C=C/c4ccc(Nc5nc(Nc6ccc(S(=O)(=O)O)cc6)nc(N(CCO)CCO)n5)cc4S(=O)(=O)O)c(S(=O)(=O)O)c3)nc(N(CCO)CCO)n2)cc1,inactive,inactive,inactive,inactive,inactive,inactive,–,–,–,inactive,inactive,inactive,inactive,inactive,inactive
O=C(O)c1cc(O)c2ccccc2c1O,7.7 µM (active),inactive,6.11 µM (active),inactive,9.69 µM (active),1.93 µM (active),–,–,–,35.6 µM (active),15.9 µM (active),–,–,–,7.1 µM (active)
COc1ccc(NC(=O)CC(C)=O)cc1,inactive,inactive,inactive,inactive,inactive,inactive,–,–,–,inactive,inactive,25.2 µM (active),inactive,inactive,inactive
CCCCCCCCCCC[C@@H](C[C@@H]1OC(=O)[C@H]1CCCCCC)OC(=O)[C@H](CC(C)C)NC=O,inactive,inactive,16.8 µM (active),inactive,inactive,inactive,-3.72,inactive,inactive,–,2.75 µM (active),24.5 µM (active),inactive,–,–
CC(=O)Oc1cc2c(s1)CCN(C(C(=O)C1CC1)c1ccccc1F)C2 (stereo not drawn),inactive,inactive,inactive,inactive,inactive,26.6 µM (active),–,–,–,8.71 µM (active),13.8 µM (active),inactive,–,–,6.92 µM (active)
